Values without a mark were called inactive. Inconclusive results are not listed. Entries that show only a call come without a potency. The source made the active and inactive calls. Calls follow the shape of the dose curve; as a rule, active = well fitted curve in the direction sought with a large enough effect; inconclusive = small, poorly fitted or top-dose-only effect, or another doubt; inactive = no such curve, though single readings can be large; an effect the other way counts as inactive or inconclusive.
tested on: not listed separately; assay: Viability counterscreen for agonist of constitutive androstane receptor (CAR) against the NCATS DSHEA and TCM libraries (AID 1794838); conditions: HepG2 cell viability counterscreen, CAR agonist assay, co-treated with 0.75 µM CAR antagonist; series mostly up to 40 µM;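 also: cells exposed to compound for 24 h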
Summary of the method: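 Multiplexed counterscreen: after 24 h compound exposure with 0.75 uM PK11195, HepG2-CYP2B6-hCAR viability was quantified fluorimetrically (CellTiter-Fluor, 405/540 nm) prior to the ONE-Glo luciferase read.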

| SMILES | outcome | activity change, negative = cytotoxicity |
| --- | --- | --- |
| CC[C@H](CC[C@@H](C)[C@H]1CC[C@H]2[C@@H]3CC=C4C[C@@H](O)CC[C@]4(C)[C@H]3CC[C@]12C)C(C)C | inactive |  |
| CC(C)=CCC/C(C)=C/CC/C(C)=C/CC/C(C)=C/CC1=C(C)C(=O)c2ccccc2C1=O | inactive |  |
| CC/C=C\C/C=C\C/C=C\C/C=C\C/C=C\C/C=C\CCC(=O)O | inactive |  |
| COC1=C(OC)C(=O)C(C/C=C(\C)CC/C=C(\C)CC/C=C(\C)CC/C=C(\C)CC/C=C(\C)CC/C=C(\C)CC/C=C(\C)CC/C=C(\C)CC/C=C(\C)CCC=C(C)C)=C(C)C1=O | inactive |  |
| CCCCCCCCCCCC(=O)OCC(O)CO (stereo not drawn) | inactive |  |
| CCCCC/C=C\C/C=C\C/C=C\CCCCC(=O)O |  | -8.92% [at 5 µM] |
| C=C1CC[C@H](O)C/C1=C\C=C1/CCC[C@]2(C)[C@@H]([C@H](C)CCCC(C)C)CC[C@@H]12 | inactive |  |
| CC/C=C\C/C=C\C/C=C\CCCCCCCC(=O)O | inactive |  |
| CC/C=C\C/C=C\C/C=C\C/C=C\C/C=C\CCCC(=O)O | inactive |  |

molecular target: Nuclear receptor subfamily 1 group I member 3 (Homo sapiens) (UniProt Q14994); assay: Primary qHTS for agonist of constitutive androstane receptor (CAR) against the NCATS DSHEA and TCM libraries (AID 1794839); conditions: CAR agonist reporter cells, qHTS luminescence, CAR antagonist co-added at 0.75 µM; series mostly up to 40 µM;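 also: HepG2 cells expressing human CAR with a CYP2B6 reporter plus PK11195 antagonist; luciferase reporter luminescence read with ONE-Glo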
Summary of the method: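 Concentration–response screen in HepG2-CYP2B6-hCAR cells under 0.75 µM PK11195; 24 h exposure; luminescent reporter signal with multiplexed fluorescent viability.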

Sequence of Nuclear receptor subfamily 1 group I member 3 (Homo sapiens) (Q14994 whole entry, looked up): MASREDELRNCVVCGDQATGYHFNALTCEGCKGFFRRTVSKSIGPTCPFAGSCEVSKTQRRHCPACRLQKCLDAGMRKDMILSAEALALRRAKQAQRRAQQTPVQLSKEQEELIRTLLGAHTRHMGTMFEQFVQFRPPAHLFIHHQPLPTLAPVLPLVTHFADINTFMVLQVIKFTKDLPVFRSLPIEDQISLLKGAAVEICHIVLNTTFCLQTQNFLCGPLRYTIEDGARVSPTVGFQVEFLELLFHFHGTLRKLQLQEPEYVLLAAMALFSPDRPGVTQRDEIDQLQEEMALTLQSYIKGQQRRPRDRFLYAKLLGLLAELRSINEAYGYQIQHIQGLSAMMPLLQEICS

| SMILES | Potency | activation |
| --- | --- | --- |
| CC(C)=CCC/C(C)=C/CC/C(C)=C/CC/C(C)=C/CC1=C(C)C(=O)c2ccccc2C1=O | inactive |  |
| CC/C=C\C/C=C\C/C=C\C/C=C\C/C=C\C/C=C\CCC(=O)O | inactive |  |
| COC1=C(OC)C(=O)C(C/C=C(\C)CC/C=C(\C)CC/C=C(\C)CC/C=C(\C)CC/C=C(\C)CC/C=C(\C)CC/C=C(\C)CC/C=C(\C)CC/C=C(\C)CCC=C(C)C)=C(C)C1=O | inactive |  |
| CCCCCCCCCCCC(=O)OCC(O)CO (stereo not drawn) | inactive |  |
| CCCCC/C=C\C/C=C\C/C=C\CCCCC(=O)O |  | -21.9% [at 5 µM] |
| CC/C=C\C/C=C\C/C=C\CCCCCCCC(=O)O | inactive |  |

tested on: not listed separately; assay: HepG2 viability counterscreen (readout 2: ATP content) against the NCATS DSHEA and TCM libraries (AID 1794840); conditions: ATP content luminescence; series mostly up to 27.3 µM;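 also: HepG2 cells exposed to substances for about 24 h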
Summary of the method: (§1)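 After HepG2 cells attach for ~4 h, substances are added and incubated ~24 h at 37C, 5% CO2. GF-AFC fluorescence then CellTiter-Glo luminescence give protease and ATP readouts.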

| SMILES | outcome | activity change, negative = cytotoxic |
| --- | --- | --- |
| CC[C@H](CC[C@@H](C)[C@H]1CC[C@H]2[C@@H]3CC=C4C[C@@H](O)CC[C@]4(C)[C@H]3CC[C@]12C)C(C)C | inactive |  |
| CC(C)=CCC/C(C)=C/CC/C(C)=C/CC/C(C)=C/CC1=C(C)C(=O)c2ccccc2C1=O | inactive |  |
| O=C(O)/C=C/c1ccccc1 | inactive |  |
| CC/C=C\C/C=C\C/C=C\C/C=C\C/C=C\C/C=C\CCC(=O)O | inactive |  |
| COC1=C(OC)C(=O)C(C/C=C(\C)CC/C=C(\C)CC/C=C(\C)CC/C=C(\C)CC/C=C(\C)CC/C=C(\C)CC/C=C(\C)CC/C=C(\C)CC/C=C(\C)CCC=C(C)C)=C(C)C1=O | inactive |  |
| CCCCCCCCCCCC(=O)OCC(O)CO (stereo not drawn) | inactive |  |
| CCCCC/C=C\C/C=C\C/C=C\CCCCC(=O)O |  | -4.42% [at 3.42 µM] |
| C=C1CC[C@H](O)C/C1=C\C=C1/CCC[C@]2(C)[C@@H]([C@H](C)CCCC(C)C)CC[C@@H]12 | inactive |  |
| CC1=CCC2CC1C2(C)C (stereo not drawn) | inactive |  |
| CC/C=C\C/C=C\C/C=C\CCCCCCCC(=O)O | inactive |  |
| CC/C=C\C/C=C\C/C=C\C/C=C\C/C=C\CCCC(=O)O | inactive |  |

tested on: not listed separately; assay: HepG2 viability counterscreen (readout 1: protease activity) against the NCATS DSHEA and TCM libraries (AID 1794841); conditions: qHTS concentration series; series mostly up to 27.3 µM;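 also: cells exposed to compounds for about 24 h before the protease read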
Summary of the method: as §1

| SMILES | outcome | activity change, negative = inhibition |
| --- | --- | --- |
| CC[C@H](CC[C@@H](C)[C@H]1CC[C@H]2[C@@H]3CC=C4C[C@@H](O)CC[C@]4(C)[C@H]3CC[C@]12C)C(C)C | inactive |  |
| CC(C)=CCC/C(C)=C/CC/C(C)=C/CC/C(C)=C/CC1=C(C)C(=O)c2ccccc2C1=O | inactive |  |
| O=C(O)/C=C/c1ccccc1 | inactive |  |
| CC/C=C\C/C=C\C/C=C\C/C=C\C/C=C\C/C=C\CCC(=O)O | inactive |  |
| COC1=C(OC)C(=O)C(C/C=C(\C)CC/C=C(\C)CC/C=C(\C)CC/C=C(\C)CC/C=C(\C)CC/C=C(\C)CC/C=C(\C)CC/C=C(\C)CC/C=C(\C)CCC=C(C)C)=C(C)C1=O | inactive |  |
| CCCCCCCCCCCC(=O)OCC(O)CO (stereo not drawn) | inactive |  |
| CCCCC/C=C\C/C=C\C/C=C\CCCCC(=O)O |  | 15.8% [at 3.42 µM] |
| C=C1CC[C@H](O)C/C1=C\C=C1/CCC[C@]2(C)[C@@H]([C@H](C)CCCC(C)C)CC[C@@H]12 | inactive |  |
| CC1=CCC2CC1C2(C)C (stereo not drawn) | inactive |  |
| CC/C=C\C/C=C\C/C=C\CCCCCCCC(=O)O | inactive |  |
| CC/C=C\C/C=C\C/C=C\C/C=C\C/C=C\CCCC(=O)O | inactive |  |

molecular target: Glutathione peroxidase 1 (Homo sapiens) (UniProt P07203); assay: Primary qHTS Assay for Inhibitors of Recombinant Selenoprotein Glutathione Peroxidase 1 (GPX1) (AID 1845191); conditions: recombinant GPX1, GR-coupled NADPH fluorescence, 15 min; series mostly up to 48.8 µM; also: nearly all actives have a fitted effect of over 65% in size; also: potency is read from the fitted curve at half-maximal effect
Summary of the method: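 GPX1 10 nM, GR 100 nM, GSH 1 mM, NADPH 0.5 mM, CHP 0.5 mM (final). 30-min cpd preincubation, RT. Ex340/Em450 read t=0, t=15 min.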

Sequence of Glutathione peroxidase 1 (Homo sapiens) (P07203 whole entry, looked up): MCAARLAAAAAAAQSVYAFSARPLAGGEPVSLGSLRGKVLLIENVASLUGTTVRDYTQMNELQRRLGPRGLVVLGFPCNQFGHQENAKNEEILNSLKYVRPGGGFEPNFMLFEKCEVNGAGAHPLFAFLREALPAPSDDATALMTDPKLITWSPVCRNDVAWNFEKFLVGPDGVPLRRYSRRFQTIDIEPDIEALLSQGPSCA

| SMILES | Potency | outcome | activity, negative = inhibition |
| --- | --- | --- | --- |
| C[C@]12CCC(=O)C[C@@H]1CC[C@@H]1[C@@H]2CC[C@]2(C)C=CC[C@@H]12 | inactive |  |  |
| CN(C)C=Nc1c(I)cc(I)c(CCC(=O)O)c1I | inactive |  |  |
| CC[C@H](CC[C@@H](C)[C@H]1CC[C@H]2[C@@H]3CC=C4C[C@@H](O)CC[C@]4(C)[C@H]3CC[C@]12C)C(C)C | inactive |  |  |
| CC(C)=CCC/C(C)=C/CC/C(C)=C/CC/C(C)=C/CC1=C(C)C(=O)c2ccccc2C1=O | inactive |  |  |
| O=C(O)/C=C/c1ccccc1 | inactive |  |  |
| FC(F)(F)C(F)(F)C(F)(F)C(F)(F)C(F)(F)F | inactive |  |  |
| CC(C)(O/N=C(\C(=O)N[C@@H]1C(=O)N2C(C(=O)[O-])=C(C[n+]3ccccc3)CS[C@H]12)c1csc(N)n1)C(=O)O | 7.85 µM (active) |  |  |
| CCOC(=O)C1=C(COCCN)NC(C)=C(C(=O)OC)C1c1ccccc1Cl (stereo not drawn) | inactive |  |  |
| CO/N=C(\C(=O)N[C@@H]1C(=O)N2C(C(=O)O)=C(CSc3nnnn3C)CS[C@H]12)c1csc(N)n1 | 11.4 µM (active) |  |  |
| O=S(=O)(O)CC(S)CS (stereo not drawn) | 10.1 µM (active) |  |  |
| NC[C@@H]1CC[C@@H](N)[C@@H](O[C@H]2[C@H](O)[C@@H](O[C@H]3O[C@H](CO)[C@@H](O)[C@H](N)[C@H]3O)[C@H](N)C[C@@H]2N)O1 | inactive |  |  |
| CCN(CC)CCOc1ccc2nc(N(C)C)sc2c1 | inactive |  |  |
| CC1=C(/C=C/C(C)=C/C=C/C(C)=C/C=C/C=C(C)/C=C/C=C(C)/C=C/C2=C(C)C[C@@H](O)CC2(C)C)C(C)(C)C[C@H](O)C1 | inactive |  |  |
| CN1C(=O)OC(C)(C)C1=O | inactive |  |  |
| C[C@@H]1O[C@@H]1P(=O)(O)O | 11.1 µM (active) |  |  |
| OC[C@H]1O[C@@](CO)(O[C@H]2O[C@H](CO)[C@@H](O)[C@H](O)[C@H]2O)[C@@H](O)[C@@H]1O | inactive |  |  |

| SMILES | Potency | outcome | activity, negative = inhibition |
| --- | --- | --- | --- |
| CCCCCCCCCCCCCCCCCCCCCC(=O)Nc1ccn([C@@H]2O[C@H](CO)[C@@H](O)[C@@H]2O)c(=O)n1 | inactive |  |  |
| COC1=C(OC)C(=O)C(C/C=C(\C)CC/C=C(\C)CC/C=C(\C)CC/C=C(\C)CC/C=C(\C)CC/C=C(\C)CC/C=C(\C)CC/C=C(\C)CC/C=C(\C)CCC=C(C)C)=C(C)C1=O | inactive |  |  |
| CCCCCCCCCCCC(=O)OCC(O)CO (stereo not drawn) | inactive |  |  |
| CCCCC/C=C\C/C=C\C/C=C\CCCCC(=O)O | inactive |  |  |
| CCOC(=O)Cc1ccc(-c2ccccc2)cc1 | inactive |  |  |
| O=C1CCC(=O)N1CO | inactive |  |  |
| C=C1CC[C@H](O)C/C1=C\C=C1/CCC[C@]2(C)[C@@H]([C@H](C)CCCC(C)C)CC[C@@H]12 | inactive |  |  |
| COc1ccc2c(=O)c(C)c(-c3ccccc3)oc2c1CN(C)C | inactive |  |  |
| CCN1C(=O)NC(c2ccccc2)C1=O (stereo not drawn) | inactive |  |  |
| O=C(O)CCC/C=C\C[C@@H]1[C@@H](/C=C/[C@@H](O)COc2cccc(Cl)c2)[C@H](O)C[C@@H]1O | inactive |  |  |
| NC[C@@H]1O[C@H](O[C@H]2[C@@H](O)[C@H](O[C@@H]3[C@@H](O)[C@H](N)C[C@H](N)[C@H]3O[C@H]3O[C@H](CO)[C@@H](O)[C@H](O)[C@H]3N)O[C@@H]2CO)[C@H](N)[C@@H](O)[C@@H]1O |  | inactive [at 0.4 µM] |  |
| CN[C@@H]1[C@@H](O)[C@@H](O[C@@H]2[C@@H](O)[C@H](O[C@H]3O[C@H](CN)[C@@H](O)[C@H](O)[C@H]3O)[C@@H](N)C[C@H]2NC(=O)C(O)CN)OC[C@]1(C)O (stereo partly drawn) | inactive |  |  |
| CC(=O)Nc1c(I)c(C(=O)N[C@H]2C(O)O[C@H](CO)[C@@H](O)[C@@H]2O)c(I)c(N(C)C(C)=O)c1I (stereo partly drawn) | inactive |  |  |
| CS(=O)(=O)c1ccc([C@@H](O)[C@@H](COC(=O)CN)NC(=O)C(Cl)Cl)cc1 | inactive |  |  |
| CC(C)(C)CC(C)(C)c1cc(Cc2cc(C(C)(C)CC(C)(C)C)cc(-n3nc4ccccc4n3)c2O)c(O)c(-n2nc3ccccc3n2)c1 |  |  | -7.19% [at 4.49 µM] |

From PubChem BioAssay (NCATS)
